The text below walks through data of PubChem BioAssay (NCATS).

Results filed as inconclusive are left out. Calls of active or inactive are those of the source. Unless noted, calls follow the shape of the dose curve; as a rule, active = well fitted curve in the direction sought with a large enough effect; inconclusive = small, poorly fitted or top-dose-only effect, or another doubt; inactive = no such curve, though single readings can be large; an effect the other way counts as inactive or inconclusive.

Assay [1] deals with Endonuclease 4 (Escherichia coli (strain K12)) (UniProt P0A6C1). The assay can be described thus: Counterscreen for APE1 Inhibitors: qHTS Validation Assay for Inhibitors of Endonuclease IV (AID 1708). The method, boiled down:
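Measured as reaction progress, the fluorescence gain between first and third kinetic reads after adding 50 nM TAMRA/BHQ-2 THF duplex to 2 nM enzyme preincubated 15 min with compound; 2 mM MgCl2, pH 7.5.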
On the technique in general: A counterscreen serves to expose hits that act by an unwanted route or on another target.

Assay [2] is described as follows: qHTS for differential inhibitors of proliferation of Plasmodium falciparum line 7G8 (AID 1815).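 Also: potency is read from the fitted curve at half-maximal effect; parasite growth measured after three days of incubation.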 On the technique in general: Quantitative high-throughput screening tests each substance at several concentrations.
The nature of assay [3]: qHTS for differential inhibitors of proliferation of Plasmodium falciparum line 3D7 (AID 1876). Also: potency is read from the fitted curve at half-maximal effect.
Assay [4] in a line: qHTS for differential inhibitors of proliferation of Plasmodium falciparum line D10 (AID 1877).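 Also: potency is read from the fitted curve at half-maximal effect; parasites grown with compound for 72 h before DNA staining.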
Assay [5] can be described thus: qHTS for differential inhibitors of proliferation of Plasmodium falciparum line Dd2 (AID 1882). Also: potency is read from the fitted curve at half-maximal effect; nearly all actives have a fitted effect of over 65% in size. Particulars: Potency: Plasmodium falciparum Dd2 proliferation inhibition. The method, boiled down: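 RBC culture, 0.3% parasitemia / 2.5% Hct final; cpd added by pin tool in DMSO; 72 h, 37 C, 5% CO2; lysis buffer + SYBR Green I, o/n RT dark; FI 485/535; norm. to artemisinin 0.29 uM and DMSO.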

A short description of assay [6]: qHTS for differential inhibitors of proliferation of Plasmodium falciparum line HB3 (AID 1886).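 Also: potency is read from the fitted curve at half-maximal effect; parasites grown with compound for 72 h before SYBR Green readout.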 Particulars: Potency: Plasmodium falciparum HB3 proliferation inhibition.
Assay [7] concerns the target ATP-dependent DNA helicase Q1 (Homo sapiens) (UniProt P46063). Nature of the assay: qHTS Validation Assay for Inhibitors of RecQ-Like Dna Helicase 1 (RECQ1) (AID 2353). The method, boiled down: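 RECQ1T1 50 nM; forked duplex (20 bp + 30-nt ss tails) 200 nM, ATP 2 mM final; pH 8.0, 2 mM MgCl2, 2.5 ug/ml poly(dI-dC); 15 min compound preincubation; discontinuous kinetic read over 2 h at RT.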

Assay [8] in a line: High Content Imaging Cell-Based qHTS for Inhibitors of the mTORC1 Signaling Pathway in MEF Cells (AID 2667).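 Also: Tsc2-/- p53-/- MEFs stably re-expressing wild-type Tsc2 exposed 24 h; series mostly up to about 38 µM.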 The method, boiled down:
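Fixed-cell imaging of phospho-S6 (Ser235/236, Alexa-488) after 24 hrs of compound treatment at 37 degree Celsius. Signal was normalized to Hoechst, and thresholds from the highest and lowest wells split cells into % active versus % non-active.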

The nature of assay [9]: Validation screen for small molecules that induce DNA re-replication in MCF 10A normal breast cells (AID 463097). Also: nearly all actives have a fitted effect of over 60% in size. In outline: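 Read-out is Hoechst total nuclear intensity by fluorescence scanning imager, flagging increased high-DNA-content nuclei. Compounds were incubated with MCF 10A cells for 48 hr (37 C, 5% CO2) before 40 min staining.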
Assay [10] addresses DNA polymerase III PolC-type (Bacillus subtilis (strain 168)) (UniProt P13267). The assay can be described thus: qHTS Validation Assay for the Inhibitors of DNA Replication in Gram-Positive Bacteria (AID 485295).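 Also: reconstituted holoenzyme with PolC plus beta clamp SSB and primase; PicoGreen fluorescence of double-stranded DNA made on primed circular M13 template; series mostly up to about 57 µM.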 In outline: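 Double-stranded DNA product detected by PicoGreen fluorescence after EDTA quench. Compound incubated with B. subtilis holoenzyme (PolC, beta subunit, SSB, primase) before substrate addition; primed replication of M13Gori with dNTPs and NTPs at room temperature; DMSO defines 0% inhibition.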

The target in assay [11] is Tumor susceptibility gene 101 protein (Homo sapiens) (UniProt Q99816). Nature of the assay: qHTS Validation Assay for Iinhibitors of HIV-1 Budding by Blocking the Interaction of PTAP/TSG101 (AID 485342; calls by dose curve). In outline:
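Fluorescence polarization of 50 nM FITC-PTAP peptide bound to 10 uM Tsg101 binding domain was read after 20 min room-temperature incubation with compounds, in 10 mM HEPES pH 7.5, 0.15 M NaCl, 0.01% Tween 20.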

The target in assay [12] is Beta-2 adrenergic receptor (Homo sapiens) (UniProt P07550). The assay can be described thus: qHTS validation assay of beta-arrestin-biased ligands of beta2-adrenergic receptor (AID 485366). The method, boiled down:
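Screening used a titration range of up to 46 microM in a beta-arrestin recruitment Tango luciferase assay. Cells in 1% FBS medium were treated 18 hr at 37 degrees C, and luminescence was normalized to %Activity.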

Assay [13] can be described thus: Quantitative high throughput screen for delayed death inhibitors of the malarial parasite plastid, 96 hour incubation (AID 488745). Also: potency is read from the fitted curve at half-maximal effect; nearly all actives have a fitted effect of over 70% in size. The method, boiled down:
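Luciferase-expressing P. falciparum, infected RBCs 2% Hct/0.1% parasitemia (final); 96 h cpd exposure, 37 C, 5% CO2; RPMI 1640 + 0.5% Albumax, bicarbonate, gentamycin. Readout: luminescence loss = growth inhibition.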

Assay [14] addresses Thioredoxin reductase 1, cytoplasmic (Rattus norvegicus) (UniProt O89049). The assay can be described thus: qHTS Assay for Substrates of Mammalian Selenoprotein Thioredoxin Reductase 1 (TrxR1) (AID 488772).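 Also: series mostly up to about 57 µM; a drop in NADPH fluorescence below the no-compound background marks a TrxR1 substrate.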 In outline:
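In this dual-purpose format, potential substrates are identified from the first fluorescence read after selenite addition, not from the 8-minute delta. Rat enzyme is preincubated with NADPH and then with compound at ~22 deg C.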

Assay [15] shares this target. Nature of the assay: qHTS Assay for Inhibitors of Mammalian Selenoprotein Thioredoxin Reductase 1 (TrxR1) (AID 488773). Also: potency is read from the fitted curve at half-maximal effect; nearly all actives have a fitted effect of over 40% in size. Particulars: Potency: inhibition. In outline: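 Inhibition is scored from the loss of NADPH fluorescence between first and last reads of an 8-min kinetic run. Selenite (400 uM) was the substrate, added after 15 min compound preincubation at room temperature.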

Assay [16] concerns the target M-phase phosphoprotein 8 (Homo sapiens) (UniProt Q99549). Nature of the assay: qHTS Validation Assay for Inhibitors for MPP8 Chromodomain Interactions with Methylated Histone Tails (AID 488949).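 Also: AlphaScreen signal from MPP8 chromodomain bound to biotinylated H3K9me3 peptide; top concentration of the series differs between compounds; nearly all actives have a fitted effect of over 55% in size.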 The method, boiled down: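 AlphaScreen proximity signal from streptavidin donor and Ni-chelate acceptor beads (10 ug/mL each) reported binding of MPP8 to trimethyl-K9 H3(1-18) peptide, both at 50 nM. The complex formed 30 min before a 30 min compound exposure at room temperature, in PBS pH 7.4.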

Assay [17] has as its target Methanococcus maripaludis chaperonin (MmCpn) (UniProt Q6LX38). Nature of the assay: High-Throughput Screening for Modulators of Cytosolic Chaperonin Activity: MmCpn Primary Screen (AID 488978).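 Also: 50 nM MmCpn enzyme hydrolysing 30 µM ATP at 37 °C.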 The method, boiled down: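 ATPase activity of 50 nM MmCpn was assayed with 30 uM ATP, 10 minutes at 37C, after a 5 min compound preincubation at room temperature. ADP production was read as HTRF emission at 590 and 665 nm.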

Assay [18] concerns the target Thyrotropin receptor (Homo sapiens) (UniProt P16473). The assay can be described thus: qHTS Assay for Antagonists of the Thyroid Stimulating Hormone Receptor (AID 488980). Also: series mostly up to about 58 µM. In outline:
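Inhibition of cAMP raised by EC80 TSH (4 nM final) was read by HTRF, with lysate cAMP competing against cAMP-d2 for cryptate antibody after 30 min at room temperature. The cells were transfected HEK293 held in phosphodiesterase inhibitor RO 20-1724 at 70 uM.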

Assay [19] has as its target D(1A) dopamine receptor (Homo sapiens) (UniProt P21728). The assay can be described thus: HTS Assay for Allosteric Agonists of the Human D1 Dopamine Receptor: Primary Screen for Agonists (AID 488981). In outline: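 Tetracycline-induced HEK293 T-REx cells force-coupled to calcium signalling were incubated overnight at 30 C and dye-loaded at room temperature. Calcium flux over 180 s after compound addition flagged agonists; a further 180 s read after EC20 dopamine flagged potentiators.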

Thioredoxin reductase 1, cytoplasmic (Rattus norvegicus), sequence (O89049 whole entry, looked up): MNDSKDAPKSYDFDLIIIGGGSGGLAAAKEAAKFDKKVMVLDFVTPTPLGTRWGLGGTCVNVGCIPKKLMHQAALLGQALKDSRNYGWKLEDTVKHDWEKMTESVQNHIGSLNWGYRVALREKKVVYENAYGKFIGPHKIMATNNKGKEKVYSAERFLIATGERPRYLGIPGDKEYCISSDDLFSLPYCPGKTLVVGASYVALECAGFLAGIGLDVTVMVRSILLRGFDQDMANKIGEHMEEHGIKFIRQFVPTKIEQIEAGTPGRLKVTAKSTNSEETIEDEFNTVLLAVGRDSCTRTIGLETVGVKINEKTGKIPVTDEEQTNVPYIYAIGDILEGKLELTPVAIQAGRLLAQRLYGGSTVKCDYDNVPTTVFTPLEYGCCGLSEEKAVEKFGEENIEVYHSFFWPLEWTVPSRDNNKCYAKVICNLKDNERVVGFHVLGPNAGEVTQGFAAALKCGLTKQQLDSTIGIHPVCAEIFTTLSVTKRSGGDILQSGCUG
Methanococcus maripaludis chaperonin (MmCpn), sequence (Q6LX38 1-543): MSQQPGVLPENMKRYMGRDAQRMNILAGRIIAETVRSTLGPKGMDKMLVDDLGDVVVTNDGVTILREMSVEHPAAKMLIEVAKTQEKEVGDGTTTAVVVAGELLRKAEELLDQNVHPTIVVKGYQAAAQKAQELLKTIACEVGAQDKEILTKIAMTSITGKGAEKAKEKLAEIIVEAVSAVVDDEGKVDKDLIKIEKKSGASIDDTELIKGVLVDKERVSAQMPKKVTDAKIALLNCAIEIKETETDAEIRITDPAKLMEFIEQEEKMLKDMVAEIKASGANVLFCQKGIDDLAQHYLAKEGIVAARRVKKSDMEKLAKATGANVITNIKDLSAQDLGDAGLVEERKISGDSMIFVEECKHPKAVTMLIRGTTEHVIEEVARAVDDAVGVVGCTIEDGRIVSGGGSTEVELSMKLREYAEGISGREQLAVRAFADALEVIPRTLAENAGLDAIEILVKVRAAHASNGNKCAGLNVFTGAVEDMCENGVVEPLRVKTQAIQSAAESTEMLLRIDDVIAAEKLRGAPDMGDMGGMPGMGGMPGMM
M-phase phosphoprotein 8 (Homo sapiens), sequence (Q99549 whole entry, looked up): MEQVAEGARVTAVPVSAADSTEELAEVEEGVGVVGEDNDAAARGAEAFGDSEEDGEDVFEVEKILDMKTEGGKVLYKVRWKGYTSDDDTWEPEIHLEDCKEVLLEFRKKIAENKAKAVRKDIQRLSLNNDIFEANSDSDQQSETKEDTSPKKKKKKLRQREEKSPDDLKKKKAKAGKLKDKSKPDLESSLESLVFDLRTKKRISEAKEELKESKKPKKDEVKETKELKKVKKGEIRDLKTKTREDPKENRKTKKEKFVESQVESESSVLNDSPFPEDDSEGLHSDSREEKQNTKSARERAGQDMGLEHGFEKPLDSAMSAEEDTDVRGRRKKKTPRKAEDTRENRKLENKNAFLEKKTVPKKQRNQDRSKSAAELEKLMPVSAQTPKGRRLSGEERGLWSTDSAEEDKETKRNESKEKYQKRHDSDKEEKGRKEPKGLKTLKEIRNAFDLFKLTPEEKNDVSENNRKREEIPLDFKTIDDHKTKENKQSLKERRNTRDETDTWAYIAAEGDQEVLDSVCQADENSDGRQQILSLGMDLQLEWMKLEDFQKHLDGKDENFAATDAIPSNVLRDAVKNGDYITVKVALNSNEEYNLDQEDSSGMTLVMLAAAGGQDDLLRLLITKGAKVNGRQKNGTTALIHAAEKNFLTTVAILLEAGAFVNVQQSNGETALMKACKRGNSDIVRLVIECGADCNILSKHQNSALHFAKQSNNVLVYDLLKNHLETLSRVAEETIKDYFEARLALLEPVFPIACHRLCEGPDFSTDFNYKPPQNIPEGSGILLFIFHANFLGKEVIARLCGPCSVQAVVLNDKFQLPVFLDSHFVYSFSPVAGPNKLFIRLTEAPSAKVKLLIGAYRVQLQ
D(1A) dopamine receptor (Homo sapiens), sequence (P21728 whole entry, looked up): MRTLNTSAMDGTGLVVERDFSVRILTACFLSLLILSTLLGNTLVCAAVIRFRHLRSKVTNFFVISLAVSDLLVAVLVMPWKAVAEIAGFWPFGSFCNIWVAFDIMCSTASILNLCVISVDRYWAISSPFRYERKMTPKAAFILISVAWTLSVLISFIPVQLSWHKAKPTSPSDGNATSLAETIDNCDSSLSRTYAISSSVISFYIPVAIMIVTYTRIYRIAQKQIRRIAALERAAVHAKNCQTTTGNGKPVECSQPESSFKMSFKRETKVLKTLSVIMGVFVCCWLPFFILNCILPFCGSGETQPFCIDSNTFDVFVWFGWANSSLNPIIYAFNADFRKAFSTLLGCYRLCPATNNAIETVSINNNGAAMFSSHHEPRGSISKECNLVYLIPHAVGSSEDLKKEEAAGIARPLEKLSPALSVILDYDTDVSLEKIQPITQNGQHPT
Thyrotropin receptor (Homo sapiens), sequence (P16473 whole entry, looked up): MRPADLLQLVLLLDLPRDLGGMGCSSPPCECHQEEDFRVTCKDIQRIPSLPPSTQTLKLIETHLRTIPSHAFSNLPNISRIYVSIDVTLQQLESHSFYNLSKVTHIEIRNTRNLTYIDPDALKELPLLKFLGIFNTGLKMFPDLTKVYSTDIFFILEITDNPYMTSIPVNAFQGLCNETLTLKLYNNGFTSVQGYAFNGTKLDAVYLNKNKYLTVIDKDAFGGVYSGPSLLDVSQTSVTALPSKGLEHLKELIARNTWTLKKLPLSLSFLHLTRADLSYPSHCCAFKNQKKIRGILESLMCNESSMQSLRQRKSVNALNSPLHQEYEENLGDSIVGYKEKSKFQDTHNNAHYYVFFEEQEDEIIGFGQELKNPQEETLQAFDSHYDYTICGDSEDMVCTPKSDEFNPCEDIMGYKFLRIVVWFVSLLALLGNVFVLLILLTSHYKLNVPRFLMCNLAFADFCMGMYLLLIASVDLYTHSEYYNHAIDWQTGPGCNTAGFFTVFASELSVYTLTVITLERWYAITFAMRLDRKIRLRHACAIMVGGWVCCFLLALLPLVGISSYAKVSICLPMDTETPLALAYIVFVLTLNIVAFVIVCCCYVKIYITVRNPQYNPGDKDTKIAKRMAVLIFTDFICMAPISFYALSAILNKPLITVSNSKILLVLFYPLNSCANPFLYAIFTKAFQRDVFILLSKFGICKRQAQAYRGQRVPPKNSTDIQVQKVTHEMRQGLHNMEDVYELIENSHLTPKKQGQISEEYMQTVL
DNA polymerase III PolC-type (Bacillus subtilis (strain 168)), sequence (P13267 whole entry, looked up): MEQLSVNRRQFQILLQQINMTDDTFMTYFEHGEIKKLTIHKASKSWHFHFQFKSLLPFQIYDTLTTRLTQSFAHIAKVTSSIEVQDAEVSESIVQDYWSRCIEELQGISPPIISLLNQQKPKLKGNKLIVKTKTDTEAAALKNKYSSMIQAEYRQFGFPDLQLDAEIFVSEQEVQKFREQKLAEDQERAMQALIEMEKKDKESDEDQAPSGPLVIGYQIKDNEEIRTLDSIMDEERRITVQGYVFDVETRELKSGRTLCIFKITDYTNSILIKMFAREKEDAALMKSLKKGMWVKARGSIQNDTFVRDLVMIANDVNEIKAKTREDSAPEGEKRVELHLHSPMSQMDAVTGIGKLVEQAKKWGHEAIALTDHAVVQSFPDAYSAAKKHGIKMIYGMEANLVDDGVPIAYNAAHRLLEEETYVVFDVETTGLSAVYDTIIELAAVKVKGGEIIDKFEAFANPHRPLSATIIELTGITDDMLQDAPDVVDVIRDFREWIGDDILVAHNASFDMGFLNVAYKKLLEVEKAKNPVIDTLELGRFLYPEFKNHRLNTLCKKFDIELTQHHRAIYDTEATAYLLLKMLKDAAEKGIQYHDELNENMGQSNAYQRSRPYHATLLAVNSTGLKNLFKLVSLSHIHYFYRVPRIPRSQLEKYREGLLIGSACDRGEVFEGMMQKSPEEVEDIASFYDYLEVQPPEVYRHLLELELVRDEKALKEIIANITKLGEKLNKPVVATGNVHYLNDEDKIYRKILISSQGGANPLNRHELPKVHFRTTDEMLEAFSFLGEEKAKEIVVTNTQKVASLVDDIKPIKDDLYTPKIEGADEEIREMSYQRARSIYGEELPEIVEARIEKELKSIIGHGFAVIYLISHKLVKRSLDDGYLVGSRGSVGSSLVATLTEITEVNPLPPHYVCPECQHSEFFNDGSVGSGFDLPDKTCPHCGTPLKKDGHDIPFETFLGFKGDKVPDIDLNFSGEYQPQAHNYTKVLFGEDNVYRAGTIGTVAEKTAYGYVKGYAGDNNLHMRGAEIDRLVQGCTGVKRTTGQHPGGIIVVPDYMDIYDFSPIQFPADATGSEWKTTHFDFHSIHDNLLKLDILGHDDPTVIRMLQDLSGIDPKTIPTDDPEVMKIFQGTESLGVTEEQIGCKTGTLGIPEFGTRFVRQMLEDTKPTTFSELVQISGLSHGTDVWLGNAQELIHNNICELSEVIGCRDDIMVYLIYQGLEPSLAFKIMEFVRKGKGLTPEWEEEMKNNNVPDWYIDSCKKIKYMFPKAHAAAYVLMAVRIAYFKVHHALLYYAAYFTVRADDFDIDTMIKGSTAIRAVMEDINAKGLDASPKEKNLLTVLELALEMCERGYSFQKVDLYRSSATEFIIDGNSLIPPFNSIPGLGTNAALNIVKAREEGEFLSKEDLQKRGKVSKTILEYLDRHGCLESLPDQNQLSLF
Tumor susceptibility gene 101 protein (Homo sapiens), sequence (Q99816 whole entry, looked up, the tested form may be a part): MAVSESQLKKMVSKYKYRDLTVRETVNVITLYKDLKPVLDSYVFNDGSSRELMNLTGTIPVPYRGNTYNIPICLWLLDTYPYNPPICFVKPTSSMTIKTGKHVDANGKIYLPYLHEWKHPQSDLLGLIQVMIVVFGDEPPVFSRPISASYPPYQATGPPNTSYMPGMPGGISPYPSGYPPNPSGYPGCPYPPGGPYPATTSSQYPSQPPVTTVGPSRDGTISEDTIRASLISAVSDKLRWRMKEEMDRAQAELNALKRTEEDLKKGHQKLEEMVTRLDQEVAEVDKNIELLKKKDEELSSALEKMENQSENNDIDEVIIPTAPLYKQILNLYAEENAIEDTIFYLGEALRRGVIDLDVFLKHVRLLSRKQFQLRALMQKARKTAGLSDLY

As to `S=C(Nc1ccccc1)Nc1nccs1`, the Potency entry in assay [1], in assay [7], in [8], in assay [9], in assay [10] and in [16] was “inactive” throughout. For the same compound, the Potency in assay [2] is 3.55 µM (active); in assay [3], 7.94 µM (active); in assay [4] it was 12.6 µM (active); in [5], 11.2 µM (active); in [6], 8.91 µM (active); in assay [13], 9.28 µM (active). Moreover, the Potency in [15] is 5.97 µM (active). Moreover, the result in assay [11], in [12], in [14], in assay [17], in assay [18] and in [19] was inactive.
